High-throughput results (PubChem)
DT40 TDP1 CPT – DT40-hTDP1 cell growth loss with CPT. chicken DT40 Tdp1-/-;hTDP1 cells + 20 nM CPT, ATP luminescence, 48 h. Potency, µM (top dose mostly 46.2 µM), actives largely listed as inhibitors. hit rate 12% among 420,000. AID 686979; note: nearly all actives have a fitted effect of over 55% in size
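Chicken DT40 Tdp1-/- cells stably complemented with human TDP1 were seeded at 400 cells/well in medium containing 20 nM camptothecin, exposed to pin-transferred compounds, and grown at 37 °C for at least 48 hr. Viability was read as ATP luminescence.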
VP16 counter – counter-screen for ROR gamma inhibitors: Gal4-VP16 reporter; Drosophila S2 Gal4-VP16 UAS-luciferase, luminescence, 20 h; Potency, µM (top dose mostly 53.6 µM), hits mostly inhibitors; hit rate 3.5% among 310,000; AID 2546;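 note: Gal4-VP16 expression switched on by copper sulfate through the metallothionein promoter; nearly all actives have a fitted effect of over 50% in size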
TDP1 cell noCPT – qHTS for Inhibitors of human tyrosyl-DNA phosphodiesterase 1 (TDP1): qHTS in cells in absence of CPT | DT40 Tdp1-/- hTDP1 cells, no CPT, ATP luminescence, 48 h | Potency, µM (titrated, usually from 46.2 µM), actives largely listed as inhibitors | hit rate 15% among 420,000 | AID 686978, 2013; note: nearly all actives have a fitted effect of over 55% in size
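Growth of hTDP1-complemented DT40 Tdp1-knockout cells is measured by ATP luminescence after at least 48 hr compound exposure at 37 °C, with DMSO substituting for the 20 nM CPT used in the parallel screen.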
RORg inh – inhibitors of mouse ROR gamma transcriptional activity | P51450 | Drosophila S2 Gal4-RORgamma UAS-luciferase reporter, 20 h | Potency, µM (top dose mostly 53.6 µM), most hits filed as inhibitors | hit rate 5.4% among 310,000 | AID 2551; note: nearly all actives have a fitted effect of over 60% in size
Target sequence (P51450 whole entry, looked up, the tested form may be a part): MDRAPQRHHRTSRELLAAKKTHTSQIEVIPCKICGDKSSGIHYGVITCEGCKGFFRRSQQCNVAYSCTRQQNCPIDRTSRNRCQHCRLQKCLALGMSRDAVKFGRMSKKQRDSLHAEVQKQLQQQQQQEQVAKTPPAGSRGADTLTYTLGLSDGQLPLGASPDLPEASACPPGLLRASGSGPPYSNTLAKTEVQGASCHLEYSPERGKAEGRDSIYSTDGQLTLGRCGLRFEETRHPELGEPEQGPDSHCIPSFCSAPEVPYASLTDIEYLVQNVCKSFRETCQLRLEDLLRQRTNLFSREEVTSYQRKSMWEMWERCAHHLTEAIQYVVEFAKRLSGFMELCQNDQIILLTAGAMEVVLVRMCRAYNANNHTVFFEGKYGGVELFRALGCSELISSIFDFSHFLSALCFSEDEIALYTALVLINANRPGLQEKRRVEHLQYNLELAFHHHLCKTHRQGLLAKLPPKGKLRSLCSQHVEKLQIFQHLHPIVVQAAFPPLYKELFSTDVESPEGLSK
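Schneider cells (Drosophila), stable Gal4 DBD–ROR gamma + UAS-luc; 1 hr cmpd preincubation; Cu2+ induction 700 uM final; 20 hr ambient; luminescence.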
12-LOX inh – inhibitors of human 12S-lipoxygenase ALOX12; P18054; purified 12hLO, xylenol orange hydroperoxide absorbance; Potency, µM (doses to about 108 µM), hits mostly inhibitors; hit rate 1.1% among 580,000
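Purified human 12hLO (150 nM final) in 25 mM Hepes, 0.01% Triton X-100, pH 7.0 was preincubated 15 min at room temperature with compound. Then 40 uM arachidonic acid was added, 30 min. Hydroperoxide was read by Fe-XO absorbance ratio 573/405 nm.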
ELG1 DNA repair – inhibitors of ELG1-dependent DNA repair in HEK293T cells; HEK293T ELG1-luciferase reporter, luminescence, 16 h; DNA damage induced by 5-fluorouridine; Potency, µM (titrated, usually from 46.1 µM), actives largely listed as inhibitors; hit rate 2.3% among 330,000; note: nearly all actives have a fitted effect of over 55% in size
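5-Fluorouridine DNA damage + compound/DMSO, 2,000 cells/well, 16 h, 37 °C/5% CO2. ONE-Glo, 30 min RT, luminescence. Readout = decrease in reporter signal.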
Of the large screens only hits and unclear results are named; the others gave an inactive call. Most compounds without a hit are left out; they make up all but 15% or so of the library. Calls come from the whole dose curve; as a rule, active = well fitted curve in the direction sought with a large enough effect; inconclusive = small, poorly fitted or top-dose-only effect, or another doubt; inactive = no such curve, though single readings can be large; an effect the other way counts as inactive or inconclusive.

COC(=O)C(C)NC(=O)C12CC3CC(CC(Br)(C3)C1)C2 (configuration not stated)	none (no result: DT40 TDP1 CPT, VP16 counter, TDP1 cell noCPT, RORg inh, ELG1 DNA repair)
Nc1ccc2ncccc2c1N	DT40 TDP1 CPT inconclusive, TDP1 cell noCPT inconclusive, RORg inh inconclusive, ELG1 DNA repair 10.3µM
COc1ccc(C(=O)COC(=O)Cc2coc3cc4c(cc23)CCC4)cc1OC	none (no result: DT40 TDP1 CPT, VP16 counter, TDP1 cell noCPT, RORg inh, ELG1 DNA repair)
Cc1ccccc1OCC(=O)Nc1ccccc1-c1ccccc1NC(=O)COc1ccccc1C	DT40 TDP1 CPT inconclusive, TDP1 cell noCPT 15µM, RORg inh inconclusive
O=C(CSc1nnc(COc2cccc3cccnc23)o1)N1CCCC1	none
COc1cc(CNCCO)ccc1OCCc1ccccc1	DT40 TDP1 CPT inconclusive, VP16 counter inconclusive, TDP1 cell noCPT 26µM, ELG1 DNA repair inconclusive
FC(F)(F)c1ccccc1/C=N/NC(=S)NCc1ccccc1	12-LOX inh 39.8µM (no result: DT40 TDP1 CPT, VP16 counter, TDP1 cell noCPT, RORg inh, ELG1 DNA repair)
Cc1cccc(C)c1OCc1nnc(NC(=O)CSc2ccc(Cl)cc2)s1	DT40 TDP1 CPT inconclusive, TDP1 cell noCPT inconclusive
O=C(NC(c1ccccc1)c1ccc(Br)cc1)C(c1ccccc1)C1CCCC1 (configuration not stated)	none (no result: DT40 TDP1 CPT, VP16 counter, TDP1 cell noCPT, RORg inh, ELG1 DNA repair)
COc1cc(C2c3c(-c4ccccc4O)n[nH]c3C(=O)N2CCO)ccc1OCCC(C)C (configuration not stated)	none (no result: DT40 TDP1 CPT, VP16 counter, TDP1 cell noCPT, RORg inh, ELG1 DNA repair)
COc1ccccc1N1C(=O)CC(Sc2nccc(C)n2)C1=O (configuration not stated)	DT40 TDP1 CPT inconclusive, VP16 counter inconclusive, RORg inh 11µM
O=C1[C@H]2[C@@H](c3ccc(Cl)cc3)N3C(=O)N(c4cccc(F)c4)C(=O)[C@@]3(Cc3ccc(Cl)cc3)[C@H]2C(=O)N1C1CCCCC1	DT40 TDP1 CPT inconclusive, TDP1 cell noCPT 16.4µM (no result: 12-LOX inh)
CCc1ccc(NC(=O)C(=O)NCCc2csc(-c3ccc(C(F)(F)F)cc3)n2)cc1	TDP1 cell noCPT inconclusive (no result: VP16 counter, RORg inh, ELG1 DNA repair)
CN(C)c1ccc(Nc2cc(Cl)ncn2)cc1	DT40 TDP1 CPT inconclusive, 12-LOX inh inconclusive, ELG1 DNA repair inconclusive
CN(C)CCSc1nc(N)c2c3c(sc2n1)CN(C)CC3	DT40 TDP1 CPT inconclusive, TDP1 cell noCPT inconclusive
CCn1c(=O)c([N+](=O)[O-])c(NCC(O)c2ccccc2)c2ccccc21 (configuration not stated)	DT40 TDP1 CPT inconclusive, TDP1 cell noCPT inconclusive, ELG1 DNA repair inconclusive
COc1ccc(C(CNC(=O)c2ccc(S(=O)(=O)N3CC(C)CC(C)C3)cc2)N(C)C)cc1 (configuration not stated)	DT40 TDP1 CPT inconclusive, TDP1 cell noCPT 29.1µM, ELG1 DNA repair inconclusive (no result: VP16 counter, RORg inh)
CC1Cc2cc(S(=O)(=O)N3CCN(c4ccccc4F)CC3)ccc2N1C(=O)C1CC1 (configuration not stated)	DT40 TDP1 CPT inconclusive, TDP1 cell noCPT 23.1µM
Cc1cccc(-c2c3c(=O)n(C)c(=O)n(C)c3cn2C(C)C)c1	DT40 TDP1 CPT 16µM, TDP1 cell noCPT 21µM, 12-LOX inh inconclusive
COC(=O)C1(CC2CC(c3ccncc3)=NO2)CCN(C(=O)OC(C)(C)C)CC1 (configuration not stated)	DT40 TDP1 CPT inconclusive, TDP1 cell noCPT 21µM (no result: VP16 counter, RORg inh)
COc1ccc(-c2csc3ncnc(N4CCN(S(=O)(=O)c5cccc(Br)c5)CC4)c23)cc1	DT40 TDP1 CPT 23µM, TDP1 cell noCPT 9.2µM, ELG1 DNA repair inconclusive (no result: VP16 counter, RORg inh)
COc1ccc(OC)c(NC(=O)CC2CCCCN(C)C2=O)c1 (configuration not stated)	none (no result: DT40 TDP1 CPT, VP16 counter, TDP1 cell noCPT, RORg inh, ELG1 DNA repair)
CCCCn1nc(NC(=O)c2cccs2)c2cc3ccccc3nc21	DT40 TDP1 CPT 21µM, TDP1 cell noCPT 18µM, ELG1 DNA repair inconclusive
CCN1CCN(S(=O)(=O)c2ccc(Oc3ccccc3OC)cc2)CC1	TDP1 cell noCPT 23µM, RORg inh inconclusive, 12-LOX inh inconclusive, ELG1 DNA repair inconclusive
O=C(NCCc1ccco1)C1CCN(c2ccc(C(F)(F)F)cn2)CC1	none (no result: DT40 TDP1 CPT, VP16 counter, TDP1 cell noCPT, RORg inh, ELG1 DNA repair)
